# Measured values as given in PubChem BioAssay.
# Records with an inconclusive call do not appear. Calls of active or inactive are those of the source.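 The calls were made as follows, unless noted: active = viability at or below 10% of carrier control in both of two separate runs; inconclusive = viability at or below 10% in only one of the two runs; inactive = the rest.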
# Tests used:
# [1] = Her2 expression decrease, cell viability multiplex – SKBR3 breast tumor cells, AlphaScreen, ATP viability, primary screen (AID 461;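 active = Her2 level under about 52% in both replicate screens, with viability over 70% of control, limit read from the data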;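 as to Her2 level: lower value means less Her2 protein in the cells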;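 as to viability: percent of carrier control wells set as 100% viability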); details: SKBR3 Her2 protein level, 18-24 h, measured here: SKBR3 viability, ATP luminescence, at 10 µM
# [2] = molecular target: Receptor tyrosine-protein kinase erbB-2 (Homo sapiens) (UniProt P04626); test: as above; details: 18-24 h, at 10 µM, stronger effect = lower value
# [3] = reduced viability of SK-BR-3 breast cancer cells – cell-based, 24 h, human, pilot screen (AID 572); details: SK-BR-3 viability, CellTiter-Glo luminescence, at 10 µM, stronger effect = lower value;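 also: compound exposure lasted between 18 and 24 h rather than exactly 24 h; 100% = carrier-treated control wells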
# [4] = HUVEC growth inhibition – cell-based, human, primary screen (AID 575;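 active = viability at or below 30% in both replicate assays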;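 also: 100% = median of untreated cell wells with 0.1% DMSO on each plate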); details: HUVEC proliferation, CellTiter-Glo luminescence, 72 h; at 10 µM; stronger effect = lower value
# [5] = H69AR cell proliferation blockers – human, duplicate replicates, primary screen (AID 580;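 active = viability at or under a set limit in both replicates, limit being median viability minus 3 SD, cut at about 48% in these data, passing the limit was not always enough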;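 also: 100% = mean luminescence of untreated wells and 0% = no signal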); details: H69AR lung tumor cells viability, ATP luminescence, 72 h; at 10 µM; stronger effect = lower value
# [6] = MRP1 drug-resistance reversers in H69AR cells – cell-based, doxorubicin co-treatment, pilot screen (AID 601;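 active = viability loss from added drug above about 55%, and viability with drug at most 40%, in both replicates, limit read from the data, passing the limit was not always enough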); details: CellTiter-Glo, 72 h, at 10 µM; for differential viability (reversal): stronger effect = higher value
# [7] = yeast transport mutant growth inhibition pilot in 384-well plates, post-Golgi transport modulator project (AID 636; in the data active = inhibition above about 31%); details: absorbance 615 nm, about 18 h, stronger effect = higher value
# [8] = growth suppression of yeast trafficking mutant, preliminary HTS, modulators of trafficking downstream of Golgi apparatus project, 1536-format plate, OD 615 nm (AID 637; in the data active = inhibition above about 30%); details: yeast transport mutant growth, absorbance 615 nm, 18 h; stronger effect = higher value
# [9] = S. cerevisiae growth inhibition in permissive medium (OD615), pilot counter-assay for S. cerevisiae lifespan shortening project, permissive growth control (AID 705;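 active = growth inhibition above 25% in both replicates, a cutoff set 3 SD above the mean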); details: OD615, 24 h, at 10 µM, stronger effect = higher value
# [10] = S. cerevisiae growth inhibition in restrictive medium, OD615, pilot screen, restrictive growth control, yeast lifespan reduction project (AID 706;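 active = growth inhibition above a set limit, 3 SD over mean compound inhibition, in both replicates, cut at about 43% in these data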;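 also: modified DeaD lifespan yeast strain shifted to restrictive glucose medium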); details: OD615, 48 h, at 10 µM, stronger effect = higher value
# [11] = doxorubicin toxicity protection in MRP-1 cells – H69AR cells, CellTiter-Glo, duplicate, MRP-1 activator project, pilot screen (AID 807;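 active = viability increase at or above a cutoff of the median across tested compounds plus 3 SD, cut at about 8.5% in these data, passing the limit was not always enough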;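 also: compound pretreatment 18-22 h then 72 h combined with doxorubicin; 0% = doxorubicin alone and 100% = vehicle without doxorubicin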); details: H69AR viability with doxorubicin, CellTiter-Glo luminescence; at 10 µM; stronger effect = higher value
# [12] = viability of HCT116 without oncogenic beta-catenin – human colon tumor cells, pilot screen (AID 823;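 active = cell viability at or below a set limit in both duplicate runs, the limit being the all-compound median minus 4 SD, cut at about 23% in these data, passing the limit was not always enough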;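 also: 0% = wells killed by 20 µM Hyamine and 100% = untreated DMSO cell wells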); details: HCT116 beta-catenin knockout viability, CellTiter-Glo, 60 h; at 10 µM; stronger effect = lower value
# [13] = viability of PTEN-null HCT116 cells – cell-based, HCT116 clonal line, CellTiter-Glo, pilot screen (AID 824;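 active = viability at or below 27.92% in each of two runs, the all-compound median minus 4 SD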;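 also: 0% = 20 µM Hyamine control and 100% = vehicle cell control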); details: HCT116 PTEN-deleted viability, 60 h, at 10 µM, stronger effect = lower value
# [14] = RAM pathway blockade in budding yeast – dse1pr::URA3 reporter, 5-FOA selection, pilot screen (AID 869;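 active = inhibition over a set limit, the all-compound mean plus 3 SD, in both replicate runs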;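 also: 0% = DMSO wells with no growth and 100% = 10 µM 1-NA-PP1 with full growth; RAM network block rescues cells from 5-FOA so hits raise OD615 growth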); details: S. cerevisiae dse1pr::URA3 5-FOA growth, OD615, 2 d; at 10 µM; stronger effect = higher value; strain carries analog-sensitive mutant Cbk1 kinase
# [15] = H69AR cells + 2 uM doxorubicin, measured here: viability with 2 uM doxorubicin, stronger effect = lower value
# [16] = H69AR cells, compound alone cytotoxicity
# Sequence of Receptor tyrosine-protein kinase erbB-2 (Homo sapiens) (P04626 whole entry, looked up): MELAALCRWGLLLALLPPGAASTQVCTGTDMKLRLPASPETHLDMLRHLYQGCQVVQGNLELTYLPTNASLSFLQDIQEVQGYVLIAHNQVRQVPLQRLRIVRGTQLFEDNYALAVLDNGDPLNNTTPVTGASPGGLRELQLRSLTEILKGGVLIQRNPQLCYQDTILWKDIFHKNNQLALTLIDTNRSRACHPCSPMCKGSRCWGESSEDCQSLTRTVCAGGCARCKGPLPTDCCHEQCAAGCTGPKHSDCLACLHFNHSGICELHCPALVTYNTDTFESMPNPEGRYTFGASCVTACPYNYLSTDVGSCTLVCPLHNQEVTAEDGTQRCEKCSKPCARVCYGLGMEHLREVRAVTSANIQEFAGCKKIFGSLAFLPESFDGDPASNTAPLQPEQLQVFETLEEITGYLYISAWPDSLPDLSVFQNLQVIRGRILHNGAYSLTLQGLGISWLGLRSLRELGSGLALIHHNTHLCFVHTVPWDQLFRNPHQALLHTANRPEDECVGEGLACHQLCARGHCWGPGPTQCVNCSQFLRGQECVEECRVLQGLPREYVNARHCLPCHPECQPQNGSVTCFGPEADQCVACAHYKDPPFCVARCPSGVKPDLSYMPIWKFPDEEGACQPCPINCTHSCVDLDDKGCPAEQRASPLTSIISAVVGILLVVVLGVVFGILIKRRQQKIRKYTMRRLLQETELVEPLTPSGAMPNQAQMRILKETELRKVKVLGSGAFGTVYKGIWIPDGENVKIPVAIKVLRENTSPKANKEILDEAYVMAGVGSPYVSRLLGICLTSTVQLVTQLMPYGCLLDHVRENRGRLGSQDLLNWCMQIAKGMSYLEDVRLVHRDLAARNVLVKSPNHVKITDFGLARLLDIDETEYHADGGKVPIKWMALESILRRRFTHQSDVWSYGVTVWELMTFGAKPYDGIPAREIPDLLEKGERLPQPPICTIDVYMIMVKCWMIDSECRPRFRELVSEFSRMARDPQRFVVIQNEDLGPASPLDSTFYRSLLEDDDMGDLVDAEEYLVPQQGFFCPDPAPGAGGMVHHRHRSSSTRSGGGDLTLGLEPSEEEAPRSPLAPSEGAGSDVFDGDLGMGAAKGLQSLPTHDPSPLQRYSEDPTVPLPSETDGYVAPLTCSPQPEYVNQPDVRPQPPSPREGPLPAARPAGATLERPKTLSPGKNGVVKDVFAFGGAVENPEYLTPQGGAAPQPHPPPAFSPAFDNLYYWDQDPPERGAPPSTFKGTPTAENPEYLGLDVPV
Structure (SMILES),viability [1] [%],Her2 level [2],viability [3],viability [4],viability [5],differential viability (reversal) ([6]; H69AR cells + 2 uM doxorubicin),"viability [6, 15] [%]","viability [6, 16] [%]",inhibition [7],inhibition [8],growth inhibition [9],growth inhibition [10],viability increase [11],viability [12],viability [13],inhibition [14]
COc1ccc(OC)c(-n2nnnc2SCC(=O)NCc2ccc3c(c2)OCO3)c1,98.5,88% (inactive),98.5% (inactive),84.4% (inactive),93.9% (inactive),-1.01% (inactive),94.9,93.9,-5.87% (inactive),5.57% (inactive),–,–,–,–,–,–
CC(C)COC(=O)C(C#N)c1nc2ccccc2nc1N1CCN(Cc2ccccc2)CC1 (stereo unspecified),76,85.5% (inactive),76% (inactive),64.7% (inactive),74.7% (inactive),-5.91% (inactive),80.6,74.7,-4.53% (inactive),14.3% (inactive),–,–,–,–,–,–
O=C(NCc1ccco1)Nc1ccc2nsnc2c1,104,114% (inactive),104% (inactive),51.5% (inactive),22% (active),-1.17% (inactive),23.2,22,-3.6% (inactive),-6.45% (inactive),–,–,–,–,–,–
C/C(=C\C(=O)c1ccc(F)cc1)Nc1ccc(N2CCOCC2)cc1,89.5,97% (inactive),89.5% (inactive),114% (inactive),90.9% (inactive),1.85% (inactive),89.1,90.9,-4.4% (inactive),-0.65% (inactive),–,–,–,–,–,–
O=C(Cn1ccc2ccccc2c1=O)NCCC(=O)N1CCN(C2CCCCC2)CC1,99.5,86.5% (inactive),99.5% (inactive),96.6% (inactive),104% (inactive),22.2% (inactive),81.7,104,-3.2% (inactive),2.13% (inactive),–,–,–,–,–,–
COc1ccc(NC(=O)c2oc3ccc(S(=O)(=O)N4CCC5(CC4)OCCO5)cc3c2C)cc1,87.5,90.5% (inactive),87.5% (inactive),39.4% (inactive),37.5% (active),-5.32% (inactive),42.8,37.5,1.17% (inactive),-14.8% (inactive),–,–,–,–,–,–
Cn1c(N2CCC(C(N)=O)CC2)nc2c1c(=O)n(Cc1ccc(Br)cc1)c(=O)n2C,95,84.5% (inactive),95% (inactive),98.5% (inactive),102% (inactive),8.06% (inactive),93.8,102,3.38% (inactive),-5.08% (inactive),–,–,–,–,–,–
COC(=O)c1ccccc1NC(=O)Nc1cc(C)cc(C)n1,96,86% (inactive),96% (inactive),103% (inactive),102% (inactive),6.95% (inactive),94.8,102,-1.58% (inactive),-1.9% (inactive),–,–,–,–,–,–
CC1(C)CC(=O)C(C=Nc2ccncc2)=C(O)C1,96.5,93% (inactive),96.5% (inactive),92.2% (inactive),106% (inactive),7.13% (inactive),99.3,106,-4.19% (inactive),-7.62% (inactive),–,–,–,–,–,–
CCC(C(=O)Nc1ccccc1C(=O)N1CCCC1)N1C(=O)c2ccccc2C1=O (stereo unspecified),96.5,88% (inactive),96.5% (inactive),78.3% (inactive),102% (inactive),5.91% (inactive),95.8,102,-3.29% (inactive),-4.83% (inactive),–,–,–,–,–,–
COc1cc(Nc2cc(C)nc3ncnn23)cc(OC)c1OC,102,98.5% (inactive),102% (inactive),98.2% (inactive),100% (inactive),21% (inactive),79.3,100,1.6% (inactive),-3.11% (inactive),–,–,–,–,–,–
Cc1cc(NCCN2CCOCC2)n2nc(C)c(-c3ccccc3)c2n1,102,87% (inactive),102% (inactive),91.1% (inactive),96.4% (inactive),12.8% (inactive),83.6,96.4,-0.52% (inactive),-3.33% (inactive),–,–,–,–,–,–
CC(C)=CCC(C)(C)C1OCCN1C(=O)c1ccccc1 (stereo unspecified),84.5,99% (inactive),84.5% (inactive),82.4% (inactive),98% (inactive),8.65% (inactive),89.3,98,-3.77% (inactive),2.3% (inactive),–,–,–,–,–,–
Cc1nnc(SCC(=O)Nc2ccc3c(c2)OCCO3)n1CC1CCCO1 (stereo unspecified),102,88.5% (inactive),102% (inactive),91.8% (inactive),94% (inactive),3.46% (inactive),90.6,94,-5.14% (inactive),-3.33% (inactive),–,–,–,–,–,–
Cc1cccc(-n2c(=O)cc(N3CCN(c4ccc(F)cc4)CC3)[nH]c2=O)c1,85.5,110% (inactive),85.5% (inactive),66.5% (inactive),71.9% (inactive),0.095% (inactive),71.8,71.9,-2.13% (inactive),-2.33% (inactive),-12.5% (inactive),-8.2% (inactive),-5.2% (inactive),79.3% (inactive),66.1% (inactive),4.09% (inactive)
